Data on 36 compounds can be found in PubChem BioAssay (NCATS).

Results filed as inconclusive are left out. Unmarked numbers belong to inactive results. Calls of active or inactive are those of the source. Calls come from the whole dose curve; as a rule, active = well fitted inhibition curve with a large enough effect; inconclusive = small, poorly fitted or top-dose-only effect; inactive = no such curve, though single readings can be large or run the other way.
Potency is the fitted concentration of half-maximal effect.

The first experiment in a line: BET inhibitor-based combinations targeting novel dependencies in MECOM-rearranged (r) AML: OCI-AML3 cell line (AID 2202232).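 For viability (% of control): plate controls were DMSO vehicle wells for no effect and wells without cells for full effect.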 Note: nearly all actives have a fitted effect of over 35% in size. The settings on record: CellTiter-Glo luminescence, 48 h; Potency: OCI-AML3 viability; series mostly up to 46 µM; viability (% of control): at the top concentration. Summed up: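 Cells were plated at 500 per well and exposed to an 11-point dose series of each drug for 48 hr. Viability was measured by CellTiter-Glo luminescence, normalized to DMSO and empty-well controls, and summarized as AUC and per-cell-line Z-AUC.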
As for `C=C(C)[C@@H]1CC[C@]2(C)CC[C@]3(C)[C@H](CC[C@@H]4[C@@]5(C)CC[C@H](O)C(C)(C)[C@H]5CC[C@]43C)[C@@H]12`, the “viability (% of control)” value is 127%.

As to `COc1c(C)cnc(Cn2cnc3c(Cl)nc(N)nc32)c1C`, the Potency is 0.372 µM (active).

Take `Cc1c(C)c2c(c(C)c1O)CCC(C)(COc1ccc(CC3SC(=O)NC3=O)cc1)O2` (stereo unspecified): the “viability (% of control)” value was 82.8%.

A short description of another experiment: BET inhibitor-based combinations targeting novel dependencies in MECOM-rearranged (r) AML: MV-4-11 cell line (AID 2202233).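 For viability, % of control: plate controls were DMSO for no effect and blank wells for full effect.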 Note: nearly all actives have a fitted effect of over 45% in size. The settings on record: MV-4-11 AML viability, CellTiter-Glo luminescence, 48 h; series mostly up to 46 µM; viability, % of control: at the top concentration. The essentials:
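Activity is given as area under the curve and as Z-AUC, mean-centred within each cell line. It comes from 11-point dose curves normalized to DMSO and empty wells. CellTiter-Glo luminescence was read after 48 hr drug exposure of 500 cells/well.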
Take `O=C(O)[C@H](O)[C@@H](O)[C@H](O[C@@H]1O[C@H](CO)[C@H](O)[C@H](O)[C@H]1O)[C@H](O)CO`: the “viability, % of control” value is 113%.

With `CC(=O)SC[C@@H](C)C(=O)N1CCC[C@H]1C(=O)N[C@@H](Cc1ccccc1)C(=O)O`, the “viability, % of control” value is 131%.

Consider `CN(C)CC/C=C1/c2ccccc2COc2ccc(CC(=O)O)cc21`, for which the “viability, % of control” value is 124%.

In the case of `CC1CNc2c(cccc2S(=O)(=O)N[C@@H](CCCN=C(N)N)C(=O)N2CC[C@@H](C)C[C@@H]2C(=O)O)C1` (stereo partly specified), the “viability, % of control” value is 116%.

For the compound `CC1(CN2CCC(n3c(=O)[nH]c4ccccc43)CC2)OCc2ccccc2-n2cccc21` (stereo unspecified), the Potency is 14.8 µM (active).

For `COc1cccc2c1CCCC2CCCN1CCN(C2CCCCC2)CC1` (stereo unspecified), the Potency is 16.6 µM (active).

As to `Cc1ccc(C(=O)Nc2ccc(CN3CCN(C)CC3)c(C(F)(F)F)c2)cc1C#Cc1cnc2cccnn12`, the Potency was 0.0263 µM (active).

Consider `CCCCCCNC(=O)n1cc(F)c(=O)[nH]c1=O`, for which the Potency is 1.66 µM (active).

On to `O=C(O)[C@H](Cc1c[nH]c2ccccc12)N1C(=O)c2ccccc2C1=O`, for which the “viability, % of control” value was 61%.

`O=C(/C=C\n1cnc(-c2cc(C(F)(F)F)cc(C(F)(F)F)c2)n1)NNc1cnccn1`: the Potency is 0.525 µM (active).

Consider `Nc1nc(-c2nn(Cc3ccccc3F)c3ncccc23)nc(N)c1N1CCOCC1`, for which the “viability, % of control” value was 142% [at 15.6 µM].

Consider `COc1ccc(-n2c(C)c([N+](=O)[O-])c3ccc(O)cc32)cc1`, for which the Potency was 5.25 µM (active).

As for `Cc1ccc(S(=O)(=O)Nc2nc3ccccc3nc2Nc2ccc3nsnc3c2)cc1`, the “viability, % of control” value was 102% [at 15.6 µM].

Turning to `CC(C)C[C@H](NC(=O)[C@H](CCc1ccccc1)NC(=O)CN1CCOCC1)C(=O)N[C@@H](Cc1ccccc1)C(=O)N[C@@H](CC(C)C)C(=O)[C@@]1(C)CO1`, the Potency was 0.0209 µM (active).

For the compound `Oc1ccc(C2CCN(c3ccnc4ccccc34)CC2)cc1O`, the Potency is 9.34 µM (active).

For `CC(=O)[C@H]1CC[C@H]2[C@@H]3CC=C4C[C@@H](O)CC[C@]4(C)[C@H]3CC[C@]12C`, the “viability, % of control” value was 120%.

In the case of `Cc1ccsc1C(=CCCN1CCC[C@@H](C(=O)O)C1)c1sccc1C`, the “viability, % of control” value is 93.8%.

With `Oc1cc2c(cc1O)C1c3ccc(O)c(O)c3OCC1(O)C2` (stereo unspecified), the Potency was 23.5 µM (active).

For the compound `CN(CC(=O)N(Cc1ccc(C2CCCCC2)cc1)c1ccc(C(=O)O)c(O)c1)S(=O)(=O)c1c(F)c(F)c(F)c(F)c1F`, the Potency is 6.61 µM (active).

`Cc1nc2cnc3ccc(C#Cc4cccnc4)cc3c2n1-c1ccc(C(C)(C)C#N)cc1`: the Potency was 0.742 µM (active).

In the case of `C[C@]12CCC(=O)C=C1[C@@H]1C[C@@H]1[C@H]1[C@@H]3[C@@H]4C[C@@H]4[C@@]4(CCC(=O)O4)[C@@]3(C)CC[C@@H]12`, the Potency was 16.6 µM (active).

Take `CCOC(=O)[C@@H](N)CCC(=O)N[C@@H](CSCc1ccccc1)C(=O)N[C@@H](C(=O)OCC)c1ccccc1`: the Potency is 18.6 µM (active).

Take `O=c1ccn([C@@H]2O[C@H](CO)[C@H](O)[C@@H]2F)c(=O)[nH]1`: the “viability, % of control” value was 65.1%.

As to `N#Cc1cc(NC(=O)Nc2nnc(-c3ccncc3)s2)ccc1-c1cn[nH]c1`, the “viability, % of control” value was 112%.

With `NS(=O)(=O)c1ccc(NC2=CC(=O)c3ccccc3C2=O)cc1`, the Potency was 0.833 µM (active).

As for `CC(C)C[C@H](NC(=O)CNC(=O)c1cc(Cl)ccc1Cl)B1OC(=O)CC(CC(=O)O)(C(=O)O)O1` (stereo partly specified), the Potency is 0.132 µM (active).

Turning to `COc1cc(S(C)(=O)=O)ccc1Nc1nc2ccc(-c3ccc(NC(=O)[C@H](C)c4ccc(F)cc4)cc3)cn2n1`, the Potency was 1.18 µM (active).

`O=C(O)CCC1CCC(c2cc(F)ccc2F)(S(=O)(=O)c2ccc(Cl)cc2)CC1` (stereo unspecified): the “viability, % of control” value is 104%.

As for `CC(C)C(C)C=CC(C)C1CCC2C3=CC=C4CC(O)CCC4(C)C3CCC21C` (stereo unspecified), the “viability, % of control” value is 120%.

On to `O=C(O)c1cn(-c2ccc(F)cc2)c2cc(N3CCNCC3)c(F)cc2c1=O`, for which the “viability, % of control” value is 100%.

On to `CCc1cc(-c2n[nH]c(C)c2-c2ccc3c(c2)OCCO3)c(O)cc1O`, for which the Potency is 4.68 µM (active).

In the case of `CC[C@@H]1C(=O)N(C)c2cnc(Nc3ccc(C(=O)NC4CCN(C)CC4)cc3OC)nc2N1C1CCCC1`, the Potency was 0.105 µM (active).

For the compound `Nc1nc2[nH]cc(CCc3ccc(C(=O)N[C@@H](CCC(=O)O)C(=O)O)cc3)c2c(=O)[nH]1`, the Potency is 0.372 µM (active).
